# Measurements as given in article PMC7862700, “An all-to-all approach to the identification of sequence-specific readers for epigenetic DNA modifications on cytosine”.
# Experiments:
# Assay in all cases: DAPPL (digital affinity profiling via proximity ligation, sequencing); 10 mM Tris-HCl pH 7.5, 50 mM NaCl, 1 mM DTT, 4% glycerol, room temperature, 30 min; GST-TFs on glutathione beads, 16-mer random dsDNA library, 0.1% formaldehyde crosslink after washing; high values mean tight binding
# [1] = target: T1, FLI1 (Homo sapiens, UniProt Q01543 1-452); settings: protein: recombinant; tags: N-terminal GST; dsDNA, one strand shown
# T1 sequence: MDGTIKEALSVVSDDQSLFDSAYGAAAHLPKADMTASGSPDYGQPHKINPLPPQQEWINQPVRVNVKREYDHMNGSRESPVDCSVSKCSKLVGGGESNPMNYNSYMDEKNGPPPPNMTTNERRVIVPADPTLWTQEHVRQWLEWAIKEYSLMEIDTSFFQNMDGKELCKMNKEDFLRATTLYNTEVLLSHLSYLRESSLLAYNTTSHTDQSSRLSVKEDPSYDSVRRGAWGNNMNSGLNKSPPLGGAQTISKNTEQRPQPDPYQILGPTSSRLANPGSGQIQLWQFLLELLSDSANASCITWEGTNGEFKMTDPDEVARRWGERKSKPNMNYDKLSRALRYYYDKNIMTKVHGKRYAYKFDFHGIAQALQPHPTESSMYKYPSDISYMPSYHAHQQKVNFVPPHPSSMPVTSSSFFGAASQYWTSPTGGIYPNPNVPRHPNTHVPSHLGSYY
# In short: (§1)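 Pools of DNA-barcoded human transcription factors, expressed in yeast as GST fusions on glutathione beads and combined with a tag-only sample, were incubated with 200 nmole of a 16-mer random double-stranded DNA library. Incubation took 30 min at room temperature in Tris/NaCl/DTT/glycerol buffer and was followed by washing, 0.1% formaldehyde crosslinking, proximity ligation (BsaI/T4 ligase, 1 h, 37 °C), PCR amplification and sequencing on an Illumina NextSeq500. Binding signal is the ratio of a hexamer's read frequency for a factor to its frequency for the tag-only sample.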
# [2] = target: T2, ELK1 (Homo sapiens, UniProt P19419 1-428); settings: protein: recombinant; tags: N-terminal GST; dsDNA, one strand shown
# T2 sequence: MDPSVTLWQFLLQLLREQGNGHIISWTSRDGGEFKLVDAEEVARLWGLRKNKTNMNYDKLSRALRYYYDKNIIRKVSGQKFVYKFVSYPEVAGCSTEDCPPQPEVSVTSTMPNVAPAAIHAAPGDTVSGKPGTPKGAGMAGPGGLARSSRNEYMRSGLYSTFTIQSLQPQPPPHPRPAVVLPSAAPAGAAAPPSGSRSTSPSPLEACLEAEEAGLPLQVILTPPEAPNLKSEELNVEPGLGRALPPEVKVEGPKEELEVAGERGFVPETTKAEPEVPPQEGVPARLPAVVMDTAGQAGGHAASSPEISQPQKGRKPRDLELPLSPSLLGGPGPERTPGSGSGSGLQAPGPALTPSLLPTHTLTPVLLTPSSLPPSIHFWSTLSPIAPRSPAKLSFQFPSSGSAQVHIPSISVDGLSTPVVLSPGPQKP
# In short: as §1
# [3] = target: T3, GABPA (Homo sapiens, UniProt Q06546 1-454); settings: protein: recombinant; tags: N-terminal GST; dsDNA, one strand shown
# T3 sequence: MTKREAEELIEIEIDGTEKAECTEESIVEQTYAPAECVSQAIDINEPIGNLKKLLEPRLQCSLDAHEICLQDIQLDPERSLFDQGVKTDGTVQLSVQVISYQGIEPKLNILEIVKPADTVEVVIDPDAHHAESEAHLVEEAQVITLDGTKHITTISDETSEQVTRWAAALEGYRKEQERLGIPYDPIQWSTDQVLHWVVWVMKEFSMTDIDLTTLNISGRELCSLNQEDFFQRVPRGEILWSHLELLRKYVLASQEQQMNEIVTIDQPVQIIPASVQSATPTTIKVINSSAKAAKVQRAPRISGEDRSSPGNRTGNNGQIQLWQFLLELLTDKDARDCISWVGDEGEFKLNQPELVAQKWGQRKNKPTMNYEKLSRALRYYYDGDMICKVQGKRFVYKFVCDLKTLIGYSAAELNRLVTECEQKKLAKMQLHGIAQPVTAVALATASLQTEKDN
# In short: as §1
# [4] = target: T4, ERG (Homo sapiens, UniProt P11308 1-479); settings: protein: recombinant; tags: N-terminal GST; dsDNA, one strand shown
# T4 sequence: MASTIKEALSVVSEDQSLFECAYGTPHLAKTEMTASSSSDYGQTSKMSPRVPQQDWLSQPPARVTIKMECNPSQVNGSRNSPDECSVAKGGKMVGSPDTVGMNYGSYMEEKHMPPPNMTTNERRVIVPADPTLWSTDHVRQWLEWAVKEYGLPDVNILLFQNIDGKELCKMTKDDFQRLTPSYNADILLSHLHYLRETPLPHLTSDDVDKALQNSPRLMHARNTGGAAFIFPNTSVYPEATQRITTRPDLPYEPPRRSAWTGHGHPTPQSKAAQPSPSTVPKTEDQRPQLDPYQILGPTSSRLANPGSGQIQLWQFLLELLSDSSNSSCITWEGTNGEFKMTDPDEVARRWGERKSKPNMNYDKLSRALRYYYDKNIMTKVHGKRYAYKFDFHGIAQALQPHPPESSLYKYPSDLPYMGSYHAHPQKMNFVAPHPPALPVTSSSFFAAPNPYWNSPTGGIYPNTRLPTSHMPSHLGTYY
# In short: as §1
# [5] = target: ELF1 (Homo sapiens, UniProt P32519 1-619); settings: protein: recombinant; tags: N-terminal GST; dsDNA, one strand shown
# In short: as §1
# [6] = target: T5, EHF (Homo sapiens, UniProt Q9NZC4 1-300); settings: protein: recombinant; tags: N-terminal GST; dsDNA, one strand shown
# T5 sequence: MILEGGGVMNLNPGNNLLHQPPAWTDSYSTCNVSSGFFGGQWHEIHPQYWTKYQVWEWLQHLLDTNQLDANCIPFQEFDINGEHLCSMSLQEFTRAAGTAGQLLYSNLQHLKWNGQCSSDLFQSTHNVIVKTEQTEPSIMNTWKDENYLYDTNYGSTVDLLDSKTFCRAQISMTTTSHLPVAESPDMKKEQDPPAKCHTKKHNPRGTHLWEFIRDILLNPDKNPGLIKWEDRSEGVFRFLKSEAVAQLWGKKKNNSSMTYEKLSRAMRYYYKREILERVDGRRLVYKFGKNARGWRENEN
# In short: as §1
# [7] = target: SPI1 (Homo sapiens, UniProt P17947 1-270); settings: protein: recombinant; tags: N-terminal GST; dsDNA, one strand shown
# In short: as §1
# [8] = target: SPIB (Homo sapiens, UniProt Q01892 1-262); settings: protein: recombinant; tags: N-terminal GST; dsDNA, one strand shown
# In short: as §1
# [9] = target: T6, ELK3 (Homo sapiens, UniProt P41970 1-407); settings: protein: recombinant; tags: N-terminal GST; dsDNA, one strand shown
# T6 sequence: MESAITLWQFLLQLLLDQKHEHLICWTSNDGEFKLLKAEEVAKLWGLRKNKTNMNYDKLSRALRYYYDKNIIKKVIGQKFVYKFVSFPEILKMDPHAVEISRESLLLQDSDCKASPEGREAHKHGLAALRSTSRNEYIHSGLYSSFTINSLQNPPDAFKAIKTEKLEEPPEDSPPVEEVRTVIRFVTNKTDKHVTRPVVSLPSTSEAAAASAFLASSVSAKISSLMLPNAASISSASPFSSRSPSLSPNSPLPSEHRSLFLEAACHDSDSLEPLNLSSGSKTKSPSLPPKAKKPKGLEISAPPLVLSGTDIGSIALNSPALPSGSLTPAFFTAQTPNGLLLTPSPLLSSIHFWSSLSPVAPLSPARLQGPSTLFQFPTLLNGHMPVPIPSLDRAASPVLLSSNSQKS
# In short: as §1
# [10] = target: T7, FEV (Homo sapiens, UniProt Q99581 1-238); settings: protein: recombinant; tags: N-terminal GST; dsDNA, one strand shown
# T7 sequence: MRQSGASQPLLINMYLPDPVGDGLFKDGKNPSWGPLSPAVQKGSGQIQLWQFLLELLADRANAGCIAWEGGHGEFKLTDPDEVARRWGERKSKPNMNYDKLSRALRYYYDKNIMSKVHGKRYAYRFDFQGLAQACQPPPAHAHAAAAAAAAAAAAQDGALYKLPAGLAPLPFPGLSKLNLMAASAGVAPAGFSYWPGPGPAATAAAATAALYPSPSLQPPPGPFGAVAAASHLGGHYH
# In short: as §1
# [11] = target: ETV5 (Homo sapiens, UniProt P41161 1-510); settings: protein: recombinant; tags: N-terminal GST; dsDNA, one strand shown
# In short: as §1
# [12] = target: HSF1 (Homo sapiens, UniProt Q00613 1-529); settings: protein: recombinant; tags: N-terminal GST; chain copies: 3; dsDNA, one strand shown
# In short: as §1
# [13] = target: T8, SPIC (Homo sapiens, UniProt Q8N5J4 1-248); settings: protein: recombinant; tags: N-terminal GST; dsDNA, one strand shown
# T8 sequence: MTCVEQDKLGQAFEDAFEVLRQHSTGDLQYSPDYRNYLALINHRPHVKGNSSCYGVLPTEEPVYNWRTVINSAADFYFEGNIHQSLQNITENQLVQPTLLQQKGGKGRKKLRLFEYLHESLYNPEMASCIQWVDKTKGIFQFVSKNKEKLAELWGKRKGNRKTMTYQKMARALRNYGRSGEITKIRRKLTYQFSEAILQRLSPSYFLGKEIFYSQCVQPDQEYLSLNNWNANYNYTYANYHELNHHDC
# In short: as §1
# [14] = target: ELF4 (Homo sapiens, UniProt Q99607 1-663); settings: protein: recombinant; tags: N-terminal GST; dsDNA, one strand shown
# In short: as §1
# [15] = target: T9, ELK4 (Homo sapiens, UniProt P28324-2 1-405); settings: protein: recombinant; tags: N-terminal GST; dsDNA, one strand shown
# T9 sequence: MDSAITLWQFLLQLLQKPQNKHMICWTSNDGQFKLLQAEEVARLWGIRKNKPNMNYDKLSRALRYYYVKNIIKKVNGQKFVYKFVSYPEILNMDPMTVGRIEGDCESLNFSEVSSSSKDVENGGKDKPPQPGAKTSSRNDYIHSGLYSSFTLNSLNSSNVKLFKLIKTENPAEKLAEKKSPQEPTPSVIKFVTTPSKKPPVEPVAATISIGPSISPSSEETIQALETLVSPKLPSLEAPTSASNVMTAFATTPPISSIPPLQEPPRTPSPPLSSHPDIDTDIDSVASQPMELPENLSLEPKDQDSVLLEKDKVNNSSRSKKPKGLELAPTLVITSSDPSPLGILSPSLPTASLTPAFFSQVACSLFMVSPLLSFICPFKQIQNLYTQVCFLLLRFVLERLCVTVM
# In short: as §1
# [16] = target: T10, ETV2 (Homo sapiens, UniProt O00321 1-342); settings: protein: recombinant; tags: N-terminal GST; dsDNA, one strand shown
# T10 sequence: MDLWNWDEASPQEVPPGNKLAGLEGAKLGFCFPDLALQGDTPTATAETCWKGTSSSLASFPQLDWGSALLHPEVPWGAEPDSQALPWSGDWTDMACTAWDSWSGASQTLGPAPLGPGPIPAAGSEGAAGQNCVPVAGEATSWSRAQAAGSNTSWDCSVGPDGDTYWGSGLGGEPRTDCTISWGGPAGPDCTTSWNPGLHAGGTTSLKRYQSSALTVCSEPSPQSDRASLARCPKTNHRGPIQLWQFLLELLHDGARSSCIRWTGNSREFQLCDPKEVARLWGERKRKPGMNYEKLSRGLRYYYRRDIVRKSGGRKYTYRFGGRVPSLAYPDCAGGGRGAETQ
# In short: as §1
# [17] = target: T11, ELF3 (Homo sapiens, UniProt P78545 1-371); settings: protein: recombinant; tags: N-terminal GST; dsDNA, one strand shown
# T11 sequence: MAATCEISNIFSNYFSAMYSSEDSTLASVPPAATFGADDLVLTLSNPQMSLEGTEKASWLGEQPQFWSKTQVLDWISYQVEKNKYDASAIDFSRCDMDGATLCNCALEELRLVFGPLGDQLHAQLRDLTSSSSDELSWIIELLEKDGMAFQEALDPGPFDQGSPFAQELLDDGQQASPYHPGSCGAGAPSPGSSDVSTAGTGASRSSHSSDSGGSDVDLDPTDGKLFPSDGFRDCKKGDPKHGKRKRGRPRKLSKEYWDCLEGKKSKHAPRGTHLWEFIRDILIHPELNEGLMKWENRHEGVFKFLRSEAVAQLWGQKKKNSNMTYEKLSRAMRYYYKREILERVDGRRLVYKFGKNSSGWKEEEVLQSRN
# In short: as §1
# [18] = target: CRX (Homo sapiens, UniProt O43186 1-299); settings: protein: recombinant; tags: N-terminal GST; dsDNA, one strand shown
# In short: as §1
# [19] = target: ETV1 (Homo sapiens, UniProt P50549 1-477); settings: protein: recombinant; tags: N-terminal GST; dsDNA, one strand shown
# In short: as §1
# ELF1, sequence (P32519 whole entry): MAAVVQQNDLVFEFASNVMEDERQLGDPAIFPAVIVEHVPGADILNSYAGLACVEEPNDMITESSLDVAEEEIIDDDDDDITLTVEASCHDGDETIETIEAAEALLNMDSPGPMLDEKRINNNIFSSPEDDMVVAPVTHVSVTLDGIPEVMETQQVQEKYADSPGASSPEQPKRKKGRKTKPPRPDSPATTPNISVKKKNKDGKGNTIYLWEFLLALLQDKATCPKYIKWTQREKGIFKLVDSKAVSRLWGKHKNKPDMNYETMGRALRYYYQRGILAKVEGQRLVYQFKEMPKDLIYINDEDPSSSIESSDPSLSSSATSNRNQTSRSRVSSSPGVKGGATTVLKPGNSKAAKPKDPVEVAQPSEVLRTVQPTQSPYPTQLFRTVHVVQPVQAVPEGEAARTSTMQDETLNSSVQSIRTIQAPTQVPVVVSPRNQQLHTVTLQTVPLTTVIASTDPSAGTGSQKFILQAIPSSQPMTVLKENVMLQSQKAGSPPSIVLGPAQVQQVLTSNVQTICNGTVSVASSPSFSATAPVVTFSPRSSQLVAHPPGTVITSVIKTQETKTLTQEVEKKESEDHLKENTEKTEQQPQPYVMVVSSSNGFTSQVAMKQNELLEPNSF
# ETV5, sequence (P41161 whole entry): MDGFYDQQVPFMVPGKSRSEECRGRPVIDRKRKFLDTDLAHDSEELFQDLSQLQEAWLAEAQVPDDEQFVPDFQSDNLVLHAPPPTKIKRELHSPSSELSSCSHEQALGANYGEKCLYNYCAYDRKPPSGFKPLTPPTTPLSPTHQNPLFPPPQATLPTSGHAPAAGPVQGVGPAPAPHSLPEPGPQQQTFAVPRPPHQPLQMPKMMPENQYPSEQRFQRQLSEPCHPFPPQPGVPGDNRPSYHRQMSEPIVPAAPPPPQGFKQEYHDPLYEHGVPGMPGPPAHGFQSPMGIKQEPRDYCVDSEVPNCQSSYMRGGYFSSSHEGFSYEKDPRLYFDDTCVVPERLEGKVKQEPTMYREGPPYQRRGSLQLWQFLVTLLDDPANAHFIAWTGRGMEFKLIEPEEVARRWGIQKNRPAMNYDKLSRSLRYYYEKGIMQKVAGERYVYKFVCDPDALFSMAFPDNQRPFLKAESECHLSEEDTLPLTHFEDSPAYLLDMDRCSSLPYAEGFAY
# ETV1, sequence (P50549 whole entry): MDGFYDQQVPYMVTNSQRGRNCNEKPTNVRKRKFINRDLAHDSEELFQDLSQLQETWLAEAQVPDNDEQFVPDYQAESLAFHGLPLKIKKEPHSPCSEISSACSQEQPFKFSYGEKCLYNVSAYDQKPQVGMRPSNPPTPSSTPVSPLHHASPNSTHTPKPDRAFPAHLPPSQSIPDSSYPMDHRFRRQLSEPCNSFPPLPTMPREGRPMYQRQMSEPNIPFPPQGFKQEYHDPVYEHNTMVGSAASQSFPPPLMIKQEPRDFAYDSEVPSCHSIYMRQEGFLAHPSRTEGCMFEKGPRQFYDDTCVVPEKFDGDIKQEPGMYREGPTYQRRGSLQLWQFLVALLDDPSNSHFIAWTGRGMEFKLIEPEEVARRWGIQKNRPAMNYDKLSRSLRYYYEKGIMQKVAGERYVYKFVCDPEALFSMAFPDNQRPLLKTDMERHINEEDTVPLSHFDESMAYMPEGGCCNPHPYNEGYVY
# SPIB, sequence (Q01892 whole entry): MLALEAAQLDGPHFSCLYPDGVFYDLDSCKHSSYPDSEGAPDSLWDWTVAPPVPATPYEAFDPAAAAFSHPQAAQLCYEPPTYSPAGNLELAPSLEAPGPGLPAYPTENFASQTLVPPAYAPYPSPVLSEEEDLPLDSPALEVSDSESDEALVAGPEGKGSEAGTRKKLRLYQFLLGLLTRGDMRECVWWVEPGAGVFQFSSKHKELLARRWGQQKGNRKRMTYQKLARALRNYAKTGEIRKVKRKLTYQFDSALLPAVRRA
# HSF1, sequence (Q00613 whole entry): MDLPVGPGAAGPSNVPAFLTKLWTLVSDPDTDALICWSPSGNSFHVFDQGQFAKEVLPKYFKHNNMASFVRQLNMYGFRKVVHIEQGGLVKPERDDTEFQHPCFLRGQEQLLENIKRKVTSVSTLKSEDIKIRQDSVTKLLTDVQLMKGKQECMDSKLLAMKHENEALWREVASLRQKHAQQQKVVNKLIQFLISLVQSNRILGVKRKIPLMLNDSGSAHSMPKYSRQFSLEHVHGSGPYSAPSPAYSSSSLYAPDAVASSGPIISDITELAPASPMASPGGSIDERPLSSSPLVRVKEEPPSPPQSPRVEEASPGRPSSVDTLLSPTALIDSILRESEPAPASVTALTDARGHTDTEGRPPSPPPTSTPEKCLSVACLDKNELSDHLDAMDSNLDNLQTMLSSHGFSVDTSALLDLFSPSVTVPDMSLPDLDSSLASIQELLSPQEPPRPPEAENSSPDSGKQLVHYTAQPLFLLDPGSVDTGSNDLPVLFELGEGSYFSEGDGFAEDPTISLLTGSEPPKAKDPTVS
# CRX, sequence (O43186 whole entry): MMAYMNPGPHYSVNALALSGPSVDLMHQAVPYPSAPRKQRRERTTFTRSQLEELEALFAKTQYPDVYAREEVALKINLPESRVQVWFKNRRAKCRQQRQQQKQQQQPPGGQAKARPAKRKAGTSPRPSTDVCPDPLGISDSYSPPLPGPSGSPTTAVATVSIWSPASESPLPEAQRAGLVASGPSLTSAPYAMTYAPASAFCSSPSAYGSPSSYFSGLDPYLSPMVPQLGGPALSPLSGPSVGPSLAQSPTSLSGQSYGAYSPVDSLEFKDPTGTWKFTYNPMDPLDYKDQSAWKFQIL
# ELF4, sequence (Q99607 whole entry): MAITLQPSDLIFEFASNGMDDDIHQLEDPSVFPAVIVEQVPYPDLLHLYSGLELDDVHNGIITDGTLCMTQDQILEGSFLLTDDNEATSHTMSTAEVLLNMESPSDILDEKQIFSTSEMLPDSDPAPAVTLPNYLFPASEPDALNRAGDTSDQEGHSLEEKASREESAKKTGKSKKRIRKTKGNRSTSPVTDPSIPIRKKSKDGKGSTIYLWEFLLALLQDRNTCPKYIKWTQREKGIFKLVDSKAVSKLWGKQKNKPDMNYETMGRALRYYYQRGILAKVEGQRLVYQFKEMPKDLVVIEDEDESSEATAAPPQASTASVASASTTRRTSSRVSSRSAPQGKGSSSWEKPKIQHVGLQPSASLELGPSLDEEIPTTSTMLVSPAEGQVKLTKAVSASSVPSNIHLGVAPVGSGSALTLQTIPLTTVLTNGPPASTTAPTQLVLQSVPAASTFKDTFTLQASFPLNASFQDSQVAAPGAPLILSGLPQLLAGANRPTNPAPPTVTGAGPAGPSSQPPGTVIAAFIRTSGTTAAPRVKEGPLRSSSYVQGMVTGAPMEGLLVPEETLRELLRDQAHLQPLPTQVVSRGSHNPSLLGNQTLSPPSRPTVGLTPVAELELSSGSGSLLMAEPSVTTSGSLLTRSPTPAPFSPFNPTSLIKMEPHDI
sequence,measurement,setting,value
GTATCT,binding signal,[1],"1.23 fold enrichment (6-mer frequency, TF over GST control)"
same,binding signal,[2],"1.19 fold enrichment (6-mer frequency, TF over GST control)"
same,binding signal,[3],"1.17 fold enrichment (6-mer frequency, TF over GST control)"
same,binding signal,[4],"1.14 fold enrichment (6-mer frequency, TF over GST control)"
same,binding signal,[5],"1.18 fold enrichment (6-mer frequency, TF over GST control)"
same,binding signal,[6],"1.09 fold enrichment (6-mer frequency, TF over GST control)"
same,binding signal,[7],"1.1 fold enrichment (6-mer frequency, TF over GST control)"
same,binding signal,[8],"1.25 fold enrichment (6-mer frequency, TF over GST control)"
same,binding signal,[9],"1.09 fold enrichment (6-mer frequency, TF over GST control)"
same,binding signal,[10],"1.14 fold enrichment (6-mer frequency, TF over GST control)"
same,binding signal,[11],"1.11 fold enrichment (6-mer frequency, TF over GST control)"
same,binding signal,[12],"1.15 fold enrichment (6-mer frequency, TF over GST control)"
same,binding signal,[13],"1.15 fold enrichment (6-mer frequency, TF over GST control)"
same,binding signal,[14],"1.14 fold enrichment (6-mer frequency, TF over GST control)"
same,binding signal,[15],"1.22 fold enrichment (6-mer frequency, TF over GST control)"
same,binding signal,[16],"1.23 fold enrichment (6-mer frequency, TF over GST control)"
same,binding signal,[17],"1.26 fold enrichment (6-mer frequency, TF over GST control)"
same,binding signal,[18],"1.02 fold enrichment (6-mer frequency, TF over GST control)"
same,binding signal,[19],"1.15 fold enrichment (6-mer frequency, TF over GST control)"
